D2 ag-1 = activates the human D2 dopamine receptor; 0.53% of 340,000 active; AID 485358; activation, % at 2 µM; HEK293 T-REx D2 cells, calcium flux agonist mode; P14416;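 active = activation over 3 SD above normal in the single-dose calcium agonist read, cut at about 30% in these data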; note: 0% is about no effect
Target sequence (P14416 whole entry, looked up): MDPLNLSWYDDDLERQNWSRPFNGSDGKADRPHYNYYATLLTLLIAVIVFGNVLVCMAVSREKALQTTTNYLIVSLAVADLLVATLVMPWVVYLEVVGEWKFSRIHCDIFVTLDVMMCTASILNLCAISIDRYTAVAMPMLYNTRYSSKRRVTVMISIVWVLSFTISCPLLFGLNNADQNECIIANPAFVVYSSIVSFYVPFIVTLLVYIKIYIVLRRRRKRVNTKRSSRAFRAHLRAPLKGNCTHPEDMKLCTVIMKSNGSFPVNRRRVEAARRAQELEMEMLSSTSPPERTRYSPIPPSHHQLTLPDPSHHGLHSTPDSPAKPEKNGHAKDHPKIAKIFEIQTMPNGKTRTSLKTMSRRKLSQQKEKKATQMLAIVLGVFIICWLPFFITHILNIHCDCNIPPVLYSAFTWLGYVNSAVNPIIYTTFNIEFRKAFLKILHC
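Calcium-flux readout, 1 cycle/sec over 180 s following compound pin transfer, in inducible HEK293 Trex D2 cells (force-coupled); dopamine controls included. Positive calcium responses during this window marked compounds as potential agonists.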
D2 ag-2 = human D2 receptor agonism in beta-arrestin assay; AID 624465; DiscoveRx PathHunter D2 beta-arrestin, luminescence, 90 min; 100% = 57 uM dopamine signal; activation, % (no concentration beside the values); 0.084% of 360,000 active; in the data active = activation above about 40%; inconclusive = between about 15% and that limit
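DiscoveRx PathHunter D2 beta-arrestin cells (2,100/well) attached overnight, then compound-stimulated 90 min at 37 C in HBSS/10 mM HEPES/0.1% Tween-20 buffer; beta-galactosidase complementation read by luminescence after 1 h at ambient temperature. Dopamine 57 uM final (EC100) as control.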
D2 PAM-1 = human D2 receptor positive allosteric modulation; AID 624464; potentiation, % (concentration not given with the values); DiscoveRx D2 beta-arrestin cells, luminescence, 90 min; 100% = 57 uM dopamine signal; 0.23% of 360,000 active; in the data active = potentiation above about 50%; inconclusive = mostly about 30% to 49%
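PathHunter beta-arrestin assay in DiscoveRx D2 cells. Compounds were added with an EC20 of dopamine (50 nM final) for 90 min at 37 deg C. Luminescence was read 1 h after detection reagent, with 57 uM dopamine as the EC100 control.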
D2 PAM-2 = D2 dopamine receptor (human) potentiation. P14416. HEK293 T-REx D2, calcium flux, EC20 dopamine potentiation. potentiation, % at 10 µM. 0.34% of 340,000 active;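 active = potentiation over 3 SD above the plate norm, cut at about 30% in these data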; note: 0% is about no effect
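Tetracycline-induced Hek293 Trex D2 cells, force-coupled to calcium, loaded with no-wash calcium dye. Compound added with 180 s kinetic read for agonism, then EC20 dopamine and a further 180 s read for potentiation.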
D2 antag = antagonists of human D2 dopamine receptor; P14416; HEK293 TREx D2 cells, calcium flux, dopamine EC80; inhibition, % at 10 µM; 2% of 340,000 active; AID 485344; in the data active = inhibition above about 30%; inactive = below that, where a call was filed; note: 0% is about no effect
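Tetracycline-induced HEK293 T-REx cells expressing D2 force-coupled to calcium signalling were dye-loaded, exposed to compound for 180 s, then challenged with an EC80 of dopamine; calcium flux was followed kinetically for a further 180 s.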
B2AR arrestin = recruits beta-arrestin to the human beta2-adrenergic receptor. P07550. beta-arrestin recruitment to beta2AR, cell-based reporter. Potency, µM (doses to about 46.1 µM), without a hit: at the top dose activation, usual class: activators. 0.02% of 330,000 active; active = well fitted activation curve with a large enough effect; inconclusive = small, poorly fitted or top-dose-only effect;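 note: potency is the fitted concentration of half-maximal effect; 0% = DMSO controls and full agonism = EC100 isoproterenol or metaproterenol; nearly all actives have a fitted effect of over 65% in size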
* hit, by the source's call; u = inconclusive; x = no result given. An excerpt weighted towards active compounds, which were near 2.4% of everything screened.

SMILES | D2 ag-1 | D2 ag-2 | D2 PAM-1 | D2 PAM-2 | D2 antag | B2AR arrestin
C[C@H](NC(=O)N1CCn2c1nc1ccccc12)C(=O)NC1CC1 | 0.6 | -0.5 | -7.2 | -11.1 | 67.1* | -0.4%
CC(=O)c1ccc(NC(=O)CNC2CCCCC2)cc1 | 1.1 | -2.8 | -6.8 | -2.8 | 8.8 | 0.3%
Cc1cc(Cl)ccc1NC(=O)CN1CCN(C(=O)c2ccco2)CC1 | 1.4 | 2.3 | 3.6 | 3.6 | 3.6 | -0.6%
O=C1COc2ccc(C(=O)COC(=O)c3ccccc3[N+](=O)[O-])cc2N1 | x | 1.6 | -11.5 | -0.1 | x | -0.3%
COc1ccc(NC(=O)CN2C(=O)c3ccccc3S2(=O)=O)cc1OC | 0.0 | 0.3 | 2.3 | 33.5* | -14.2 | -0.3%
O=[N+]([O-])c1nn(-c2ccc3c(c2)OCCO3)n(O)c1=Nc1ccccc1 | -0.9 | u | u | 9.4 | -4.0 | 0.0%
C/C(Cn1cnc([N+](=O)[O-])n1)=N\NC(=O)c1ccccc1 | -0.6 | -1.2 | 1.9 | -9.5 | -6.8 | -1.1%
Cc1cc(C)cc(N=Cc2[nH]c3ccc(Br)c(Cl)c3c2O)c1 | 33.8* | 5.9 | -12.4 | -4.5 | -4.2 | -0.7%
COc1ccc(C(CNC(=O)c2oc3ccc(Br)cc3c2C)N2CCCCC2)cc1 (stereo not drawn) | 0.0 | 3.8 | -32.3 | -14.2 | -25.3 | 0.0%
Cc1ccc(/C=N/Nc2nncc(-c3ccccc3)n2)o1 | -0.5 | -4.4 | -2.7 | -10.2 | 50.6* | 0.1%
Cc1nn(Cc2ccccc2)c(C)c1NC(=O)c1noc2c1CCc1ccccc1-2 | -0.4 | 0.4 | -3.6 | 30.8* | -3.5 | -1.3%
COC(=O)CSc1nc2sc3c(c2c(=O)[nH]1)CCC3 | -0.6 | -2.8 | -6.5 | -4.2 | 15.8 | -0.7%
O=C1COc2ccc(C(=O)COC(=O)c3ccc([N+](=O)[O-])cc3Cl)cc2N1 | 0.5 | u | 51.2* | -13.4 | 2.6 | -3.4%
COc1ccc(-c2n[nH]c(=S)n2-c2cc(OC)ccc2OC)cc1 | x | -1.1 | -6.7 | x | x | 0.2%
CCN1CCN(C2=C(NS(=O)(=O)c3ccc(NC(C)=O)cc3)C(=O)c3ccccc3C2=O)CC1 | 0.4 | 10.7 | -16.8 | -1.9 | 4.2 | -0.1%
O=[N+]([O-])c1ccc(N2CCCC2)cc1NC(c1ccccc1)c1ccccc1 | 0.3 | -0.2 | -3.1 | 0.8 | 30.0* | -3.9%
COc1ccc(-c2nn(-c3ccccc3)cc2C(=O)NCCCn2ccnc2)cc1 | -0.6 | -1.4 | -24.2 | -24.5 | 30.0* | 0.4%
CCn1c(SCC(=O)N/N=C/C=C/c2ccccc2[N+](=O)[O-])nnc1-c1ccc(Cl)cc1 | -1.9 | x | x | -4.6 | -1.4 | -0.4%
Cc1ccc(NC(=O)[C@@H]2O[C@H](CO)[C@H](O)[C@H](O)[C@H]2O)cc1C(F)(F)F | x | -6.8 | -18.2 | x | x | x
CN(C)c1ccc(CNn2cnnc2SCc2ccc(F)cc2)cc1 | -1.3 | 1.4 | -2.2 | 37.6* | -3.0 | 0.4%
CC(=O)NC(Cc1ccccc1C)C(=O)NC1CCN(C(=O)c2cccc(C)c2)CC1 (stereo not drawn) | 0.6 | -0.9 | -11.5 | 7.1 | -7.8 | 0.0%
CC(=O)Nc1ccc(OS(=O)(=O)c2ccc(Cl)cc2)cc1 | -0.4 | -1.6 | -8.4 | 0.6 | 10.5 | -0.5%
O=C(NC1=NCCS1)c1cc(-c2cccnc2)nc2ccccc12 | 1.0 | -1.7 | 0.4 | -1.9 | 33.2* | 0.2%
CCOc1ccc(CCNC(=O)CSCC(=O)Nc2ccc(OC)cc2)cc1OCC | -1.2 | -0.8 | 1.4 | 8.4 | 31.4* | -0.1%
COc1ccccc1/C=C\C(=O)NCC(=O)N/N=C/c1ccc(O)cc1O | -1.6 | -2.2 | -11.4 | -21.4 | 77.4* | -0.9%
SMILES | D2 ag-1 | D2 ag-2 | D2 PAM-1 | D2 PAM-2 | D2 antag | B2AR arrestin
CCn1cc(C(=O)O)c(=O)c2cc(F)c(N3CCN(C(=S)NC(=O)c4ccc(F)cc4)CC3)cc21 | -0.4 | -1.1 | 2.3 | 18.7 | -10.4 | -0.7%
O=C(NCCN1CCN(c2ccccc2F)CC1)C1CCCN(S(=O)(=O)c2cnc[nH]2)C1 (stereo not drawn) | -0.8 | 14.9 | 66.6* | 12.5 | 20.3 | 0.2%
CC(C)CSC1=NSC2=NC(=O)/C(=C\c3coc4ccccc4c3=O)C(=N)N12 | 25.8 | 5.0 | 5.9 | -0.2 | -13.3 | 0.2%
COc1ccc(C2N(C(=O)N(C)C)CCN2S(=O)(=O)c2ccc(OC)cc2)cc1 (stereo not drawn) | -0.1 | -2.1 | -5.3 | 21.8 | 37.0* | 0.3%
CN(C)/C=N/C(=S)Nc1ccccc1F | 0.5 | -3.9 | -14.4 | -3.0 | x | -0.1%
CCOC(=O)CCNC(=O)Nc1ccc2nc(C)n(Cc3cccc(Cl)c3)c(=O)c2c1 | -1.8 | 0.4 | 7.2 | 34.9* | -15.4 | -0.1%
Cc1cc(C)cc(OCc2nnc(SCC(=O)N3CCCCC3)o2)c1 | -0.8 | -2.2 | -2.1 | 43.6* | -3.8 | 0.1%
COc1ccc(/C=C/C(=O)Oc2cc(O)cc(O)c2)cc1 | -1.5 | -3.2 | -1.8 | -2.9 | -16.3 | 2.8%
CC(C)(C)NC(=O)c1ccc2c(c1)N(CC(=O)NC1CCCC1)C(=O)C(C)(C)O2 | -0.8 | -1.2 | -20.1 | -28.6 | 53.1* | 0.2%
N=C1/C(=C\c2coc3ccccc3c2=O)C(=O)N=C2SC(c3ccncc3)=NN12 | 59.5* | 5.0 | 1.8 | -7.6 | 16.8 | -0.3%
COc1cccc2c1cc1c(=O)n(CC(=O)N3CCCCC3)nc(C)n12 | 5.0 | x | x | 0.7 | x | x
O=C1CCN(S(=O)(=O)c2ccccc2)CCN1CCOCc1ccccc1 | -0.2 | -0.3 | -5.9 | 4.1 | -8.1 | 0.3%
CN(CCC1CCOCC1)C(=O)c1cc(COc2c(F)cccc2F)on1 | 0.7 | 2.1 | 2.9 | 1.5 | 30.5* | -0.2%
Cc1ccc(C(C)C)c(OCCCNCc2cccnc2)c1 | -0.6 | -3.2 | -23.2 | -12.3 | 9.6 | -0.3%
O=C(Nc1ccc(-n2nncc2-c2ccco2)cc1)c1cccc(F)c1 | 0.2 | -2.2 | -13.4 | -2.8 | 42.0* | 0.0%
Cc1ccc(NS(=O)(=O)c2ccc3c(c2)NC(=O)CCS3)c(C)c1 | 1.8 | -1.3 | -0.5 | 7.9 | -10.7 | 0.0%
NS(=O)(=O)c1cccc(NC(=O)COC(=O)C2(c3cccc(F)c3)CCCC2)c1 | -2.0 | 4.2 | 6.8 | -8.5 | 50.8* | 0.3%
CC(C)N(C(=O)Cn1c(Cl)nc2ccccc21)C(C)C | 0.0 | -4.6 | -4.2 | 7.0 | 16.2 | 0.2%
CC1CCCN(CCOCCOc2ccc(Cl)cc2Br)C1 (stereo not drawn) | 0.6 | -3.7 | -5.6 | -22.8 | 83.2* | -0.6%
COc1ccc([N+](=O)[O-])cc1N(CC(=O)O)S(C)(=O)=O | 1.0 | 4.7 | -5.7 | 6.7 | -3.6 | -0.1%

Compound activity from PubChem BioAssay.
